# The list is not random: actives were taken first. Their share in the collection is about 3.2%.
# VACV Venus inh – inhibitors of vaccinia virus (Venus reporter); Vaccinia virus Venus reporter expression, fluorescence; Potency, µM (doses to about 36.5 µM), for inactives: at the top dose activity change, negative = inhibition, most hits filed as inhibitors; hit rate 0.46% among 330,000; calls by dose curve; tested in A549 cells; further: nearly all actives have a fitted effect of over 30% in size
# VACV mCherry inh – inhibitors of vaccinia virus infection (mCherry reporter signal). hit rate 0.63% among 310,000. Vaccinia virus mCherry reporter infection, fluorescence. Potency, µM (series often up to 36.5 µM), for the others: at the highest dose activity change, negative = inhibition, hits mostly inhibitors; calls by dose curve; tested in A549 cells; further: nearly all actives have a fitted effect of over 35% in size
# LASV entry inh – Lassa virus entry inhibition; AID 540256; Lassa virus pseudotype entry inhibition, cell reporter; Potency, µM (highest dose often 37.9 µM), inactives show at the highest dose activity change, negative = inhibition, most hits filed as inhibitors; hit rate 1.2% among 300,000; calls by dose curve; tested in HEK293 cells; further: nearly all actives have a fitted effect of over 50% in size
# FMDV inh – antivirals against foot and mouth disease virus; FMDV antiviral cell-based qHTS; Potency, µM (highest dose often 57.9 µM), for the others: at the top dose activity change, negative = inhibition, most hits filed as inhibitors; hit rate 1.2% among 410,000; AID 1159524; calls by dose curve; tested in HEK293T cells; further: read-out not given here; nearly all actives have a fitted effect of over 45% in size
# Marburg entry inh – Marburg virus entry inhibition; Marburg virus pseudotyped entry inhibition, cell reporter; Potency, µM (titrated, usually from 37.8 µM), for the others: at the top dose activity change, negative = inhibition, hits mostly inhibitors; hit rate 1.8% among 300,000; calls by dose curve; tested in HEK293 cells
# An asterisk follows results filed as active; i = inactive; ? = inconclusive; / = not tested or not shown; [ ] = another dose, or the depositor's remark. On the % scale 0 is the no-effect control and ±100 the full control effect; potency means the concentration at half of the fitted maximal effect.
SMILES,VACV Venus inh,VACV mCherry inh,LASV entry inh,FMDV inh,Marburg entry inh
NNC(=O)C1CC1c1ccc(Cl)cc1 (configuration not stated),-9.3%,-18.5%,2.59µM*,-16.9%,-0.5%
COc1ccc2cc(C(=O)C3CCCN(Cc4cccc(C)n4)C3)ccc2c1 (configuration not stated),?,?,?,?,22.4µM*
COc1ccc(NC(=O)COc2ccccc2C)cc1S(=O)(=O)N1CCCCC1,-23.8%,-16.8%,?,?,?
COc1cc(/C=C\C(=O)NCc2ccc3c(c2)cc(C)n3C)cc(OC)c1OC,-3.0%,i,?,?,5.17µM*
CC(=O)C1=C(O)C2(C)c3c(O)c(C)c(O)c(C(C)=O)c3OC2CC1=O (configuration not stated),?,?,/,10µM*,/
Cn1c(=O)c2c(nc(N3CCNCC3)n2Cc2ccccc2Cl)n(C)c1=O,3.7%,i,-4.8%,-7.6%,17.0%[46.1 µM]
COc1ccccc1C(=O)Nc1onc(C)c1C#N,/,/,4.4%,16.2%,1.2%
Cc1ccccc1OCC(=O)NCC(C)NC(=O)COc1ccccc1C (configuration not stated),-2.3%,24.9%,/,/,/
CCSc1nc(-c2ccccc2)nc(C(Cl)Cl)n1,10µM*,?,/,-17.1%,/
CCOC(=O)c1ccc(NC(=S)N2CCN(C)CC2)cc1,-11.0%,-4.4%,-21.7%,27.5%,18.0%
COc1cccc(/C=N/NC(=O)c2c(-c3ccccc3)noc2C)c1O,?,10µM*,10µM*,-13.1%,11.2µM*
CN(c1ccc(OCC(=O)Nc2nc3ccccc3s2)cc1)S(=O)(=O)c1ccccc1,/,/,/,11.2µM*,-0.4%
COC(=O)C[C@H]1c2ccccc2[C@@H]2C(=C[C@@H](C)[C@H]3C(=O)NC(=O)[C@H]32)N1C(=O)OC,/,/,/,/,2.7%[14.2 µM]
O=S(=O)(N(Cc1ccccc1)[C@@H](CO)Cc1ccccc1)N(Cc1ccccc1)[C@@H](CO)Cc1ccccc1,-26.6%,-5.5%,/,-24.7%,/
CCN(CC)c1ccc2c(O)cc(=O)oc2c1,-6.6%,i,24.5%,0.0%,14.7%[46.1 µM]
C/C(=C\c1ccc(N(C)C)cc1)[N+](=O)[O-],/,/,?,14.1µM*,5.17µM*
O=C(NNC(=O)c1cc(-c2ccncc2)nc2ccccc12)Nc1ccc(F)cc1,-3.6%,0.2%,4.6%,22.7%,-11.2%
O=C(Nc1cccc([N+](=O)[O-])c1)c1ccncc1,-15.9%,-17.8%,15.2%,-0.8%,4.0%
COc1ccc(C2c3c(-c4ccccc4O)n[nH]c3C(=O)N2Cc2ccco2)cc1 (configuration not stated),-1.8%,-22.6%,0.58µM*,-3.3%,-24.7%
CCOC(=O)CSC1=NC(=O)/C(=C\c2ccc(OC(C)=O)cc2)S1,/,/,?,22.4%,8.2µM*
CCOC(=O)C1Nc2ccc(C(F)(F)F)cc2C2c3ccccc3CC12 (configuration not stated),?,?,/,28.2µM*,/
CC(C)COc1ccc(CNC(=S)Nc2ccccc2)cc1Cl,-16.2%,-25.8%,-12.4%[46.1 µM],-6.5%,?
CN(Cc1ccccc1)N=Nc1nc[nH]c1C(N)=O,14.6%,6.6%,/,-19.2%,/
CCc1nnc(NC(=O)CSc2nc3c([nH]c4ccccc43)c(=O)n2-c2ccc(Cl)cc2)s1,-17.4%,-15.0%,7.94µM*,-8.2%,/
Cc1cccnc1CN1CCN(C(=O)c2cc(COc3ccc4ncccc4c3)on2)CC1,-26.0%,?,?,12.6µM*,?
COc1cc(COCC(O)CN2CCN(CCN3C(=O)c4cccc5cccc(c45)C3=O)CC2)cc(OC)c1OC (configuration not stated),?,-22.6%,-10.0%,?,?
C[C@@H]1CC[C@H]2C(=O)O[C@@H](Cc3ccccc3)CN2[C@@H]1c1ccc(Br)cc1,/,/,/,/,7.1%[14.2 µM]
CCCCCN(C(=O)CN1CCC(Cc2ccccc2)CC1)c1c(N)n(CCCC)c(=O)[nH]c1=O,-16.1%,-16.0%,?,-16.1%,10µM*
Cc1cccc(NC(=O)c2cccc(N3C(=O)C4C5C=CC(C6CC56)C4C3=O)c2)c1 (configuration not stated),-25.1%,-7.8%,-20.2%,15.8µM*,?
COc1cc(C#Cc2c(-c3cncn3C)n(C)c3ccc(-c4ccc(OC)nc4)cc23)cc(OC)c1,28.2µM*,?,/,?,/
